The full ranking holds about 68,000 sequences; the median of “fluorescence intensity (a.u.)” is about 9,100, and the highest 2% start at about 16,000. This is one part of a sample in which the highest values are shown more often than they occur.
target: OsWRKY34 (Oryza sativa, UniProt Q0JBA9 1-250); assay: protein-binding microarray (RPBM); PBS, 2% BSA, 51.3 ng/ul salmon testes DNA, 50 uM zinc acetate, 200 nM TF, 25 C, 1 h; high values mean tight binding; conditions: protein: recombinant; tags: N-terminal polyhistidine and DsRed monomer fusion (pET32a); label: CyDye5-dUTP incorporated in the synthesized complementary strand; 3' TTTTT single-stranded linker to array surface; dsDNA, one strand shown
Sequence (Q0JBA9 entry or part of it): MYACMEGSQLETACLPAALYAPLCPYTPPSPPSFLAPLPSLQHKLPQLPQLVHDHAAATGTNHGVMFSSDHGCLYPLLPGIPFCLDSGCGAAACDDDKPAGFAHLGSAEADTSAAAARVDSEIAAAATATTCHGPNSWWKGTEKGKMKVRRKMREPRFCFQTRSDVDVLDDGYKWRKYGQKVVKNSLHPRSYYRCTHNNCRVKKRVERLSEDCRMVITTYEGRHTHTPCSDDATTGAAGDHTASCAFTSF
Outline: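 Ni–NTA purification followed expression in E. coli BL21-CodonPlus of transcription factors fused N-terminally to a polyhistidine tag and DsRed. At 200 nM in PBS with 2% BSA, salmon testes DNA and 50 µM zinc acetate, the protein was incubated for 1 h at 25 °C with a custom Agilent array that had been primer-extended with Cy5-dUTP and blocked with 2% BSA. After washing, the array was read on an Axon 4000B scanner. The binding signal is per-feature fluorescence intensity in arbitrary units.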

**Q.** Which binding signal does the source give for “TTAGCACATGTTTGACCGTTCGTCTTATTCAAAATTTTTTCGGAGTCACCTAGTGCAG” here?
**A.** 12600 fluorescence intensity (a.u.)

**Q.** For “GGCCTATATATAACCATTGCTGTTGCCCTAAGAATGAATGCGGAGTCACCTAGTGCAG”, which binding signal is on record?
**A.** 9380 fluorescence intensity (a.u.)

**Q.** How did the binding signal turn out when “TTTCAAAATATTTGACACCGTTGACTTTTTAACACATGTTCGGAGTCACCTAGTGCAG” was run?
**A.** 17900 fluorescence intensity (a.u.)

**Q.** How did the binding signal turn out when “CGATGGCTGGAGGGGAGGCGGCGGCGCATCGTGGCGGGCGCGGAGTCACCTAGTGCAG” was run?
**A.** 8030 fluorescence intensity (a.u.)

**Q.** For “TCTCGTTTCGTTCGTGTATCATGTTTTTTTTTGGGTCGCTCGGAGTCACCTAGTGCAG”, which binding signal is on record?
**A.** 8730 fluorescence intensity (a.u.)

**Q.** How did the binding signal turn out when “CGCTCTCTTGTTGACCACCTCGCGTTGCACTGGGCCAGCCCGGAGTCACCTAGTGCAG” was run?
**A.** 9490 fluorescence intensity (a.u.)

**Q.** “TTTGTTTTTTTTGCTTATTTAGTTTTTTTTTCAGCTTTTTCGGAGTCACCTAGTGCAG” was tested. Which binding signal did it give?
**A.** 17300 fluorescence intensity (a.u.)

**Q.** For “GTAGCCGCTTCCTGCCTTCCTTCCCCTTGCTCTTGCATTTCGGAGTCACCTAGTGCAG”, which binding signal is on record?
**A.** 8340 fluorescence intensity (a.u.)

**Q.** For “GCGATCTTCGCGGCTTCACCATCATACCTGCAACTGCAACCGGAGTCACCTAGTGCAG”, which binding signal is on record?
**A.** 8220 fluorescence intensity (a.u.)

**Q.** For “GAGAGGAGGTGGTGGGAAGTGGCGGCTAGGGTTTGGGTGGCGGAGTCACCTAGTGCAG”, which binding signal is on record?
**A.** 11300 fluorescence intensity (a.u.)

**Q.** Which binding signal does the source give for “CCATCACCACCTCCCGATCCGCGCGCTTTCTCTCCCGCGCCGGAGTCACCTAGTGCAG” here?
**A.** 9090 fluorescence intensity (a.u.)

**Q.** With “TCCCGACACCGGCTGTCCACTTCGCTCTGCTCCACGCCGCCGGAGTCACCTAGTGCAG” as the sequence, how does the binding signal read?
**A.** 8660 fluorescence intensity (a.u.)

**Q.** How did the binding signal turn out when “ATATTTAAAAAAGTCAACGGCGTCAAACATTTTGAGATAGCGGAGTCACCTAGTGCAG” was run?
**A.** 9320 fluorescence intensity (a.u.)

**Q.** With “CTATCGCCACCTTTTGCCTTGATTTCTCCTTATTGCTAAACGGAGTCACCTAGTGCAG” as the sequence, how does the binding signal read?
**A.** 14600 fluorescence intensity (a.u.)

**Q.** For “TTTTCTTTGCTTTTCGGTTTCGTTCTCCGTTTTGGTTTTTCGGAGTCACCTAGTGCAG”, which binding signal is on record?
**A.** 12400 fluorescence intensity (a.u.)

**Q.** “GTTTGACACCGTGGACTTTTTTAAATATGTTTGACCATTCCGGAGTCACCTAGTGCAG” was tested. Which binding signal did it give?
**A.** 11800 fluorescence intensity (a.u.)

**Q.** “ATATATATATATATATATGTGTGTATATATATATATATATCGGAGTCACCTAGTGCAG” was tested. Which binding signal did it give?
**A.** 8920 fluorescence intensity (a.u.)

**Q.** How did the binding signal turn out when “GCGGGCGGCAGCGCGGTGGGGCGGTGGCGGTGGTGGCGGCCGGAGTCACCTAGTGCAG” was run?
**A.** 9980 fluorescence intensity (a.u.)

**Q.** “TTTGGGGCGCGGGTGGGTGGCTGGGTGCGCGTCGATCGTGCGGAGTCACCTAGTGCAG” was tested. Which binding signal did it give?
**A.** 10900 fluorescence intensity (a.u.)

**Q.** For “CAAATTTGGTATTTCTCTCTGCTCACTCCATCCCTCAACTCGGAGTCACCTAGTGCAG”, which binding signal is on record?
**A.** 8830 fluorescence intensity (a.u.)

**Q.** Which binding signal does the source give for “ACATGGGAATTTTGGTGGGATGGGGATGGGGAATTGACCTCGGAGTCACCTAGTGCAG” here?
**A.** 14100 fluorescence intensity (a.u.)

**Q.** For “CACTAAAGTTTCATTGGGTTTTCAGTTTTCACTTCATTATCGGAGTCACCTAGTGCAG”, which binding signal is on record?
**A.** 10700 fluorescence intensity (a.u.)

**Q.** Which binding signal does the source give for “CCAAGGGTGGGGCCTCTCGTCGTCTCGTCTCCTCTCGTCTCGGAGTCACCTAGTGCAG” here?
**A.** 20400 fluorescence intensity (a.u.)

**Q.** “CCTTAGTCAGCCTCTGCTTCTGCTCCGTGCTCGCCGGCGCCGGAGTCACCTAGTGCAG” was tested. Which binding signal did it give?
**A.** 12600 fluorescence intensity (a.u.)

**Q.** Which binding signal does the source give for “GTAATTCTGTTGTCATACGGTTTATTGTGTGGTTGCTGAACGGAGTCACCTAGTGCAG” here?
**A.** 9010 fluorescence intensity (a.u.)

**Q.** “GTGGAGCTATACCTTCTACTCTCAGCAATTGTCCTTTAGACGGAGTCACCTAGTGCAG” was tested. Which binding signal did it give?
**A.** 9460 fluorescence intensity (a.u.)

**Q.** For “GACTTTTTAGCACATGTTTAACCGTTCGTCTTATTCAAAACGGAGTCACCTAGTGCAG”, which binding signal is on record?
**A.** 12100 fluorescence intensity (a.u.)

**Q.** How did the binding signal turn out when “CGGAGAGGGAGGGGAGCTAGGGTTTTTCGGGGCGGGGATGCGGAGTCACCTAGTGCAG” was run?
**A.** 27600 fluorescence intensity (a.u.)

**Q.** With “CGGCCCAGGTGGGAGAGGAGGGGAGGGGAGGGGAGGGATGCGGAGTCACCTAGTGCAG” as the sequence, how does the binding signal read?
**A.** 19800 fluorescence intensity (a.u.)

**Q.** How did the binding signal turn out when “GTAAGTGTGTGTTCAGTGATGGCTATCGGTGGGTGGGTGGCGGAGTCACCTAGTGCAG” was run?
**A.** 16600 fluorescence intensity (a.u.)

**Q.** With “CTGTATTTGACTGTTACTGCTTTTGGATTTTGTTTCATTTCGGAGTCACCTAGTGCAG” as the sequence, how does the binding signal read?
**A.** 10800 fluorescence intensity (a.u.)

**Q.** “TGGCGGCGTGGAGCCGCGAGGGCGGTGGCGGCGGGGAGTTCGGAGTCACCTAGTGCAG” was tested. Which binding signal did it give?
**A.** 10400 fluorescence intensity (a.u.)

**Q.** With “ATCCCCGTGTTCTCCCCACACAAACCTTCGCGCCGCCCATCGGAGTCACCTAGTGCAG” as the sequence, how does the binding signal read?
**A.** 9540 fluorescence intensity (a.u.)

**Q.** Which binding signal does the source give for “TGGTGGGTGCATTGTTGTTCACATTCCGGATCCCTGCATCCGGAGTCACCTAGTGCAG” here?
**A.** 9220 fluorescence intensity (a.u.)

**Q.** Which binding signal does the source give for “GAGGTGGGTGTGGAACTGTGGATGCGGGTCGGGGAGATCGCGGAGTCACCTAGTGCAG” here?
**A.** 16900 fluorescence intensity (a.u.)

**Q.** For “ATGGTGGCCGGTCTTTTTTCCTCTTCGCTCGATGCCAAAACGGAGTCACCTAGTGCAG”, which binding signal is on record?
**A.** 8270 fluorescence intensity (a.u.)

**Q.** How did the binding signal turn out when “ATTAGTTTTTTTTTCTATATTTAATACTCCATGCATATGTCGGAGTCACCTAGTGCAG” was run?
**A.** 9200 fluorescence intensity (a.u.)

**Q.** Which binding signal does the source give for “CTTGCGGTTCATTTGGGGTTGGTTGGTTCTAGGGTACTGTCGGAGTCACCTAGTGCAG” here?
**A.** 16700 fluorescence intensity (a.u.)

**Q.** “GCAGAGAGAGGGGAGGAGGGTGGGTGGCGGCGGCGGCTAGCGGAGTCACCTAGTGCAG” was tested. Which binding signal did it give?
**A.** 14400 fluorescence intensity (a.u.)

**Q.** “CACGAAGCCAGTCTAACCGCCATGTGTGGGCTTGTTTGACCGGAGTCACCTAGTGCAG” was tested. Which binding signal did it give?
**A.** 8700 fluorescence intensity (a.u.)

**Q.** Which binding signal does the source give for “ATTTCTAACTTTTTTTCCCATTGTTTTGTTTGTCTTATTTCGGAGTCACCTAGTGCAG” here?
**A.** 8920 fluorescence intensity (a.u.)

**Q.** With “CATTGTTTTCTAATATTCGGCCATGGCTTTTGACATTTTACGGAGTCACCTAGTGCAG” as the sequence, how does the binding signal read?
**A.** 8430 fluorescence intensity (a.u.)

**Q.** How did the binding signal turn out when “GATTCCTTCCTTTTGTTTTTGGGCCGAATTCTCCTTCTTTCGGAGTCACCTAGTGCAG” was run?
**A.** 13000 fluorescence intensity (a.u.)

**Q.** How did the binding signal turn out when “TGTATGATGCTGTTGACTTTTTATCCAACGTTTGACCATCCGGAGTCACCTAGTGCAG” was run?
**A.** 21200 fluorescence intensity (a.u.)

**Q.** For “GCTTTTCTTCCTCGACAAGGCCGCCTGCACCACCGTCTCCCGGAGTCACCTAGTGCAG”, which binding signal is on record?
**A.** 10500 fluorescence intensity (a.u.)

**Q.** “CAATTGGTTGGGTTTCTTGTGCCTACCTGTGTTTAAGTTCCGGAGTCACCTAGTGCAG” was tested. Which binding signal did it give?
**A.** 9160 fluorescence intensity (a.u.)

**Q.** “GGCGAGCGCGTCGTGGAGGGCGGGGAGGGAGTCGGGCTGGCGGAGTCACCTAGTGCAG” was tested. Which binding signal did it give?
**A.** 14400 fluorescence intensity (a.u.)

**Q.** “TTCGTGTTTTGCTGGAGTTGGAGTTGCTGCATTGGGTTTACGGAGTCACCTAGTGCAG” was tested. Which binding signal did it give?
**A.** 10700 fluorescence intensity (a.u.)

**Q.** With “TGTGTGTGTATATATATGTAGCCTGTTCGCACATCATCTTCGGAGTCACCTAGTGCAG” as the sequence, how does the binding signal read?
**A.** 13600 fluorescence intensity (a.u.)

**Q.** “TGGGTTGGGATTTGTGCTTGTTTTTTTTTTTTGTGCGTGTCGGAGTCACCTAGTGCAG” was tested. Which binding signal did it give?
**A.** 16600 fluorescence intensity (a.u.)

**Q.** “CCAGGAGGGTGAGCTTGATGCAGGGGCGGGTGCGGGCGAGCGGAGTCACCTAGTGCAG” was tested. Which binding signal did it give?
**A.** 12500 fluorescence intensity (a.u.)

**Q.** “GGATGGGTTATATCTAGTATTGTGGTTGGGACTGCCTATACGGAGTCACCTAGTGCAG” was tested. Which binding signal did it give?
**A.** 11100 fluorescence intensity (a.u.)

**Q.** “AGGATTCAATTTGGACTTTGGTGGAGGGGAGGGGCTGCTGCGGAGTCACCTAGTGCAG” was tested. Which binding signal did it give?
**A.** 22100 fluorescence intensity (a.u.)

**Q.** “TTTCCCTGATCCTTTTCCTAACCCAGTGGCAGGCATCTTTCGGAGTCACCTAGTGCAG” was tested. Which binding signal did it give?
**A.** 9990 fluorescence intensity (a.u.)

**Q.** For “GGTGGGCCGGGCTTTGCTTTTGCTTTAAACATTTGCGTGGCGGAGTCACCTAGTGCAG”, which binding signal is on record?
**A.** 8680 fluorescence intensity (a.u.)

**Q.** “CCCGACCCAAACCTCACCGCCGCCGTCGCCGTTGCCGCCGCGGAGTCACCTAGTGCAG” was tested. Which binding signal did it give?
**A.** 8310 fluorescence intensity (a.u.)

**Q.** Which binding signal does the source give for “GCAGTCGGTTCGCGTTTGTTTTTTTTCTTTCTTTCTTTTTCGGAGTCACCTAGTGCAG” here?
**A.** 18400 fluorescence intensity (a.u.)

**Q.** Which binding signal does the source give for “AATAAGACGAAAAGTCAAACGTTTGTCAAAAAGTCAACGGCGGAGTCACCTAGTGCAG” here?
**A.** 8290 fluorescence intensity (a.u.)
